Assay results as given in PubChem BioAssay (EPA / NIEHS).
Results filed as inconclusive are left out. Calls of active or inactive are those of the source. How the source made its calls: active means hit-call score of the fitted dose curve at least 0.9, where 1 is the maximum; inconclusive means response in the unintended direction; inactive means score below 0.9.

target: AR (gene 367) (UniProt P10275); experiment: ACEA_AR_agonist_80hr: ACEA Biosciences xCELLigence Real-Time Cell Analysis on Androgen Receptor Agonism for Proliferation (AID 2283783);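 further: hits increase impedance growth signal above DMSO baseline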
Summary of the method: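 Eight concentrations, 1:4 serial dilution from a 100 uM final top, in biological duplicate. Impedance-based real-time growth of 22Rv1 cells after overnight baseline, recorded hourly and read at 80 hours. Controls: testosterone, MG132, assay media.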

Chain of AR (gene 367) (P10275 whole entry, looked up): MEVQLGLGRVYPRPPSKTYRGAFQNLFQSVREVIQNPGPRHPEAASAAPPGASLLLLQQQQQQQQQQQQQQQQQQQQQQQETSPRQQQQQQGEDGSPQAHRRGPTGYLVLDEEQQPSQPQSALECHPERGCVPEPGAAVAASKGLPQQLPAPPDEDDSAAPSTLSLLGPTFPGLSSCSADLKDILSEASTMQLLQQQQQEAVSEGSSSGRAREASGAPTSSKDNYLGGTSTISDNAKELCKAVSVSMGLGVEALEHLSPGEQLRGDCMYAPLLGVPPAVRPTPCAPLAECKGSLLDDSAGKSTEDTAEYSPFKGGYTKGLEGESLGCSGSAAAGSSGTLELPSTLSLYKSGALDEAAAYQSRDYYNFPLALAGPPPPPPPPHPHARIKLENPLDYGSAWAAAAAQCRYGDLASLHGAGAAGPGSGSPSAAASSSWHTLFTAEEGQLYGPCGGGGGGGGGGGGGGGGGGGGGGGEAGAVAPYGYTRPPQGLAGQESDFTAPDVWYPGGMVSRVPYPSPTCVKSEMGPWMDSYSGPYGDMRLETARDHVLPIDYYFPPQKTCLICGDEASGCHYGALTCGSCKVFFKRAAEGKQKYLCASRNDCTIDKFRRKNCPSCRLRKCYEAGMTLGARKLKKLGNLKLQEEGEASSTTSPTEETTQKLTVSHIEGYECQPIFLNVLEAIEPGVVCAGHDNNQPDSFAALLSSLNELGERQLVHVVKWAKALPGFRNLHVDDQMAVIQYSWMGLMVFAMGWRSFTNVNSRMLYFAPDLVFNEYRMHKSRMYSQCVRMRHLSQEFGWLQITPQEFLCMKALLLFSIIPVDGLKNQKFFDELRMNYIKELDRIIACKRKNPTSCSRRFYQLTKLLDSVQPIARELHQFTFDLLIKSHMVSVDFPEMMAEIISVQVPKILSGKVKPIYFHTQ

Compound	outcome	AC50
COC(=O)CSc1cc(N=c2sc(=O)n3n2CCCC3)c(F)cc1Cl	inactive	
CCCCOCCOCCOCc1cc2c(cc1CCC)OCO2	inactive	
CCOC(=O)COc1cc(-n2ncc(C(F)(F)F)c(C)c2=O)c(F)cc1Cl	inactive	
CC1(C)C(C=C(Cl)Cl)C1C(=O)OCc1cccc(Oc2ccccc2)c1 (stereo unspecified)	inactive	
CSC(=O)c1cccc2nnsc12	inactive	
O=C(O)C1(C(=O)Nc2ccc(Cl)cc2Cl)CC1	inactive	
CN(C)C(=O)Nc1ccc(Cl)c(Cl)c1	inactive	
c1ccc2[nH]c(-c3cscn3)nc2c1	inactive	
O=C(c1ccc(O)cc1O)c1ccc(O)cc1O		0.187 µM (active)

test system: not listed separately; experiment: STM_H9_NormalizedViability: Cytotoxicity Assessment at 120 hours in the Stemina devTOX quickPredict H9 human embryonic stem cell (hESC)-based Assay (AID 2283784)
Summary of the method: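 CellTiter-Fluor RFU, background-subtracted, expressed relative to 0.1% DMSO neutral control by plate. Pluripotent H9 cells; treatment with daily re-dosing. Plates carried 1uM methotrexate (positive) and 5 nM methotrexate (negative) references.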

Compound	AC50	outcome
COC(=O)CSc1cc(N=c2sc(=O)n3n2CCCC3)c(F)cc1Cl	89.5 µM (active)	
Oc1ccc(C(c2ccc(O)cc2)C(Cl)(Cl)Cl)cc1		inactive
CC(C)(c1ccc(O)cc1)c1ccc(O)cc1		inactive
CSC(=O)c1cccc2nnsc12		inactive
C=CCOC(Cn1ccnc1)c1ccc(Cl)cc1Cl (stereo unspecified)		inactive
O=C(O)C1(C(=O)Nc2ccc(Cl)cc2Cl)CC1		inactive
CCCCC(CC)COC(=O)c1ccccc1C(=O)O (stereo unspecified)		inactive
CC(C)CCCCCCc1ccc(O)cc1	81.2 µM (active)	
CN(C)C(=O)Nc1ccc(Cl)c(Cl)c1		inactive
O=C(c1ccc(O)cc1O)c1ccc(O)cc1O	50 µM (active)	

test system: turtle Androgen Receptor (AR), gene 101947425; experiment: ATG_trAR_XSP1: Attagene TRANS-FACTORIAL Multi-Species (XSP1) HepG2 Assay for turtle Androgen Receptor (AR) (AID 2283786)
Summary of the method: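 Partial androgen stimulation is provided by 3 nM 6-alpha-fluorotestosterone in a multi-species trans-factorial panel expressing a turtle AR–GAL4 fusion in HepG2. After 24 h, reporter mRNA is measured by RT-PCR and capillary electrophoresis and fitted upward against DMSO.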

Compound	outcome
CC1(C)C(C=C(Cl)Cl)C1C(=O)OCc1cccc(Oc2ccccc2)c1 (stereo unspecified)	inactive
CCCCC(CC)COC(=O)c1ccccc1C(=O)O (stereo unspecified)	inactive
O=C(c1ccc(O)cc1O)c1ccc(O)cc1O	inactive

target: AR (gene 367) (UniProt P10275); experiment: ACEA_AR_antagonist_80hr: ACEA Biosciences xCELLigence Real-Time Cell Analysis on Androgen Receptor Antagonism for Proliferation (AID 2283787);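 further: 22Rv1 human prostate cancer cells with growth followed by electrical impedance; hits lower the impedance growth signal relative to DMSO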
Summary of the method: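 Impedance-based real-time growth of 22Rv1 prostate cells, read 80 h after dosing. Eight concentrations, 1:4 series, top 100 uM final (0.5% DMSO), n = 2; signal decrease scored against DMSO.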

Compound	outcome	AC50
COC(=O)CSc1cc(N=c2sc(=O)n3n2CCCC3)c(F)cc1Cl	inactive	
CCCCOCCOCCOCc1cc2c(cc1CCC)OCO2		76.3 µM (active)
CC1(C)C(C=C(Cl)Cl)C1C(=O)OCc1cccc(Oc2ccccc2)c1 (stereo unspecified)		33 µM (active)
CC(C)(c1ccc(O)cc1)c1ccc(O)cc1		43.6 µM (active)
CSC(=O)c1cccc2nnsc12	inactive	
O=C(O)C1(C(=O)Nc2ccc(Cl)cc2Cl)CC1		65.1 µM (active)
CN(C)C(=O)Nc1ccc(Cl)c(Cl)c1		40.8 µM (active)
c1ccc2[nH]c(-c3cscn3)nc2c1		50 µM (active)
O=C(c1ccc(O)cc1O)c1ccc(O)cc1O		26.3 µM (active)
